Test results: PubChem BioAssay AID1035475 (Broad Institute, 2014)
Measured potencies and affinities stand elsewhere. Records with an inconclusive call do not appear. Calls of active or inactive are those of the source.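 The calls were made as follows: active = fluorescent signal drops by 40% or more, counted as a hit; inconclusive = no clear call, values can overlap the other calls; inactive = the rest, including any activity in the opposite direction.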

Experiment: blockers of FN fibrillogenesis by fibroblasts – AH1F cells, Alexa488-FN fluorescence, cherry-picks, dose response (AID 1035475);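 also: AH1F fibroblasts incorporating labeled fibronectin into their extracellular matrix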
Details: Alexa488-fibronectin deposition fluorescence, overnight; series mostly up to 35 µM

Structure (SMILES)	outcome
CO[C@@H]1CN(C)C(=O)c2ccc(NC(=O)c3ccc(-c4ccccc4)cc3)cc2OC[C@H](C)NC[C@@H]1C	inactive
COC(=O)C[C@H]1CC[C@H]2[C@H](COc3ccc(NC(=O)Cc4cccs4)cc3C(=O)N2C)O1	inactive
C[C@@H]1CN([C@@H](C)CO)C(=O)c2cc(NC(=O)CCCN(C)C)ccc2O[C@@H]1CN(C)Cc1ccc(-c2ccccc2)cc1	inactive
COCC(=O)Nc1ccc2c(c1)C(=O)N(C)[C@@H]1CC[C@@H](CC(=O)NCc3ccccc3Cl)O[C@H]1CO2	inactive
C=CCC[C@H](Cc1ccc(F)cc1)C(=O)OC[C@H](Cc1c[nH]c2ccccc12)NC(=O)[C@@H](CC=C)CC(=O)N[C@@H](CO)Cc1ccccc1	inactive
Cc1ccc([N+](=O)[O-])cc1NC(=O)CN(C(=O)c1ccccc1Cl)C1CCCCC1	inactive
CO[C@H]1CN(C)C(=O)c2cc(NC(=O)Nc3cc(Cl)cc(Cl)c3)ccc2OC[C@@H](C)NC[C@H]1C	inactive
C[C@H]1CN([C@@H](C)CO)C(=O)c2cccc(NC(=O)Nc3ccc(C(F)(F)F)cc3)c2O[C@H]1CN(C)C(=O)Nc1cccc2ccccc12	inactive
CO[C@@H]1CN(C)C(=O)c2ccc(NC(=O)c3ccc(-c4ccccc4)cc3)cc2OC[C@@H](C)NC[C@@H]1C	inactive
Cc1oc2ccc(O)cc2c1C(=O)c1ccc(Br)cc1	inactive
O=C(Nc1ccccc1F)N1C[C@@H]2[C@H](c3ccccc31)[C@H](CO)N2C(=O)C1CC1	inactive
C[C@@H]1CN([C@@H](C)CO)C(=O)c2cc(-c3ccncc3)cnc2O[C@@H]1CN(C)C(=O)Cc1cccnc1	inactive
C[C@H]1CN([C@@H](C)CO)C(=O)c2cc(-c3ccccc3)cnc2O[C@@H]1CN(C)Cc1ccccc1	inactive
CC(C)Cc1nnc(NC(=O)CSc2nc(N)cc(=O)[nH]2)s1	inactive
CO[C@H]1CN(C)C(=O)c2cc(NC(=O)Nc3cc(Cl)cc(Cl)c3)ccc2OC[C@H](C)NC[C@H]1C	inactive
O=C(Nc1ccccc1F)N1C[C@H]2[C@@H](c3ccccc31)[C@@H](CO)N2C(=O)C1CC1	inactive
Cc1ccc(CS(=O)Cc2ccc(C(=O)NC3CCCC(C)C3C)o2)cc1 (stereo not given)	inactive
CN1c2ccc(-c3ccccc3)cc2[C@@H]2[C@@H](CCN2C(=O)CN2CCOCC2)[C@H]1CO	inactive
C[C@H](CO)N1C[C@H](C)[C@H](CN(C)C)Oc2cc(C#C[C@@H](C)O)ccc2S1(=O)=O	inactive
COCC(=O)Nc1ccc2c(c1)C(=O)N(C)[C@@H]1CC[C@H](CC(=O)NCc3ccccc3Cl)O[C@@H]1CO2	inactive
N#C[C@@H]1[C@H](c2ccccc2C2=CCCCC2)[C@@H](CO)N1S(=O)(=O)c1ccccc1	inactive
CO[C@H]1CN(C)C(=O)c2cc(NC(C)=O)ccc2OC[C@@H](C)N(C(=O)CN2CCOCC2)C[C@H]1C	inactive
CC(NC(=O)CSc1ccc(S(=O)(=O)N2CCOCC2)cn1)c1ccc(Cl)cc1Cl (stereo not given)	inactive
C[C@@H]1CN([C@H](C)CO)C(=O)c2cc(NC(=O)CCCN(C)C)ccc2O[C@@H]1CN(C)Cc1ccc(-c2ccccc2)cc1	inactive

Structure (SMILES)	outcome
CCCCNC(=O)Nc1nc2ccc(CC)cc2s1	inactive
COc1ccccc1CC(=O)OC(C)C(=O)Nc1ccc(S(=O)(=O)N2CCCCC2)cc1 (stereo not given)	inactive
COc1cccc(CN2CCN(C(=O)c3ccc(-c4ccccc4)cc3)CC2)c1OC	inactive
COCC(=O)Nc1ccc2c(c1)C(=O)N(C)[C@H]1CC[C@H](CC(=O)NCc3ccccc3Cl)O[C@H]1CO2	inactive
O=C(NCCS(=O)(=O)N1CCN(c2ccc(F)cc2)CC1)c1ccc(Br)o1	inactive
CO[C@@H]1CN(C)C(=O)c2cc(NC(=O)Nc3cc(Cl)cc(Cl)c3)ccc2OC[C@H](C)NC[C@@H]1C	inactive
C[C@@H]1CN([C@H](C)CO)C(=O)c2cc(NC(=O)C3CCCCC3)ccc2O[C@@H]1CN(C)Cc1ccc(-c2ccccc2)cc1	inactive
COc1ccc(CN(C2CCCC2)S(=O)(=O)c2ccc(-n3cnnn3)cc2)cc1OC	inactive
CO[C@H]1CN(C)C(=O)c2cc(NC(=O)Nc3cc(Cl)cc(Cl)c3)ccc2OC[C@H](C)NC[C@@H]1C	inactive
COC(=O)c1cn(CC(=O)NCc2ccco2)c2ccccc12	inactive
CCC(C)(C)NC(=O)C(OC(=O)c1ccco1)c1ccccc1OC (stereo not given)	inactive
CC(C)NC(=O)N(C)C[C@H]1Oc2ccc(NC(=O)CCN3CCOCC3)cc2C(=O)N([C@H](C)CO)C[C@@H]1C	inactive
CCN1CCN(C(c2ccccc2)c2nnnn2Cc2ccccc2)CC1 (stereo not given)	inactive
CCc1nc2c(OCCc3cccc(OC)c3)cccn2c1N(C)C(=O)c1ccc(C)cc1	inactive
C[C@H](O)C#Cc1ccc2c(c1)O[C@@H](CN(C)C)[C@H](C)CN([C@H](C)CO)S2(=O)=O	inactive
CN(C)C(=O)c1ccc(-c2ccc3c(c2)[C@@H]2[C@@H](CCN2C(=O)c2ccc(F)cc2)[C@H](CO)N3C)cc1	inactive
C[C@@H]1CN([C@@H](C)CO)C(=O)c2cc(-c3ccccc3)cnc2O[C@H]1CN(C)Cc1ccccc1	inactive
COc1ccc(-c2oc3ncnc(NCCCN4CCOCC4)c3c2-c2ccc(OC)cc2)cc1	inactive
CO[C@@H]1CN(C)C(=O)c2cc(NC(=O)Nc3ccc(Cl)c(Cl)c3)ccc2OC[C@@H](C)NC[C@@H]1C	inactive
CCCc1cc(C(=O)OC)c(NC(=O)CCC(=O)O)s1	inactive
CCOC(=O)c1cnc(SCc2nc(N)nc(Nc3ccc(OC)cc3)n2)nc1N	inactive
Cc1ccc(O)c(-c2cc(-c3cccc(Br)c3)n[nH]2)c1	inactive
COc1cccc(-c2ccc3c(c2)[C@H]2[C@H](CCN2S(=O)(=O)c2cccc(OC)c2)[C@H](CO)N3)c1	inactive
Cc1ccc(Nc2nnc(SCc3ccccc3)s2)cc1	inactive

Structure (SMILES)	outcome
Cc1ccn2cc(-c3ccc(NC(=O)c4ccco4)cc3)nc2c1	inactive
CO[C@H]1CN(C)C(=O)c2cc(NC(=O)Nc3ccc(Cl)c(Cl)c3)ccc2OC[C@@H](C)NC[C@H]1C	inactive
COC(=O)C[C@@H]1CC[C@@H]2[C@@H](COc3ccc(NC(=O)Cc4cccs4)cc3C(=O)N2C)O1	inactive
Cc1ccc(NC(=O)COC(=O)c2cc(Cl)ccc2[N+](=O)[O-])c(C)c1	inactive
C[C@H]1CN([C@@H](C)CO)C(=O)c2cccc(NC(=O)Nc3ccc(C(F)(F)F)cc3)c2O[C@@H]1CN(C)C(=O)Nc1cccc2ccccc12	inactive
OC(CNC1CCCc2ccccc21)COc1c(Cl)cccc1Cl (stereo not given)	inactive
O=C(CCNS(=O)(=O)c1cccc2nonc12)NC1CCCc2ccccc21 (stereo not given)	inactive
CCCCOc1ccc(C(C)NC(=O)C2CCCN(S(=O)(=O)CCC)C2)cc1 (stereo not given)	inactive
Nc1c(C(=O)NCc2ccco2)nnn1Cc1ccccc1	inactive
COc1ccccc1N(CC(=O)N(CC(C)C)CC(C)C)S(=O)(=O)c1cccs1	inactive
C[C@H](CO)N1C[C@H](C)[C@H](CN(C)Cc2ccc(-c3ccccc3)cc2)Oc2ccc(NC(=O)C3CCCCC3)cc2C1=O	inactive
O=C(c1cccnc1)N1C[C@@H]2[C@H](c3ccccc31)[C@@H](CO)N2CC1CCCC1	inactive
CO[C@H]1CN(C)C(=O)c2ccc(NC(=O)c3ccc(-c4ccccc4)cc3)cc2OC[C@H](C)NC[C@H]1C	inactive
O=C(CSc1nc2ncc(Cl)cc2[nH]1)c1c[nH]c2ccccc12	inactive
C[C@H](CO)N1C[C@H](C)[C@@H](CN(C)Cc2ccc(-c3ccccc3)cc2)Oc2ccc(NC(=O)C3CCCCC3)cc2C1=O	inactive
Cc1ccc(C(O)c2ncc(-c3cccc4ccccc34)[nH]2)cc1F (stereo not given)	inactive
CO[C@H]1CN(C)C(=O)c2cc(NC(=O)Nc3cc(Cl)cc(Cl)c3)ccc2OC[C@@H](C)NC[C@@H]1C	inactive
Cc1cccc(NC(=O)c2ccc(S(=O)(=O)N3CCCCC3)cc2)n1	inactive
C[C@H](CO)N1C[C@H](C)[C@H](CN(C)Cc2ccccc2)Oc2ncc(-c3ccccc3)cc2C1=O	inactive
CO[C@H]1CN(C)C(=O)c2cc(NC(=O)Nc3ccc(C(F)(F)F)cc3)ccc2OC[C@H](C)NC[C@H]1C	inactive
C[C@H](CO)N1C[C@H](C)[C@@H](CN(C)Cc2ccc(-c3ccccc3)cc2)Oc2ccc(NC(=O)CCCN(C)C)cc2C1=O	inactive
COC(=O)C[C@@H]1CC[C@@H]2[C@H](COc3ccc(NC(=O)Cc4cccs4)cc3C(=O)N2C)O1	inactive
